Test results as given in PubChem BioAssay.

experiment: MRP1 drug-resistance reversers in H69AR cells – cell-based, doxorubicin co-treatment, pilot screen (AID 601); conditions: H69AR cells, CellTiter-Glo, 72 h; compound alone cytotoxicity; at 10 µM

Row | SMILES | viability [%]
1 | CC1C(c2ccccc2)N(C)CCC12NC(=O)NC2=O (stereo unspecified) | 98.2
2 | COC(=O)c1cc(Br)c(=O)n(CCN2CCOCC2)c1 | 96.2
3 | O=C(Nc1ccccc1C(=O)N1CCN(c2ccccc2)CC1)c1ccco1 | 100
4 | CC(C)CCNC(=O)NC(=O)COc1ccccc1C#N | 97.1
5 | Cc1ccc2c(Cl)cc(Cl)c(OCc3c(C)noc3C)c2n1 | 84.9
6 | O=C(c1cccc(Cl)c1)N1CCN(Cc2ccncc2)CC1 | 105
7 | Cn1c(=N)n(CC(=O)O)c2ccccc21 | 96.2
8 | O=C(Nc1ccccc1)c1cccc(N2CCCC2=O)c1 | 103
9 | Fc1ccc(-c2csc3nnc(SCc4cccnc4)n23)cc1 | 82.9
10 | COc1ccc(CNC(=O)c2cc(-c3ccc(OC)c(OC)c3)on2)cc1 | 94.4
11 | CCN(CC)CCOC(=O)c1c(C)oc2ccc(O)cc12 | 95
12 | COc1ccccc1Nc1ccc(C(=O)NC2CCCCC2)cn1 | 93.2
13 | CCCCn1nnnc1SCC(=O)Nc1cccc(C)n1 | 113
14 | COc1nc(OC)nc(N2CCC(C(=O)NC3CCCCCC3)CC2)n1 | 105
15 | COC(=O)[C@H](C)NC(=O)Nc1cc(OC)ccc1OC | 75.1
16 | Cc1ccc(CNC(=O)C2CCCN(S(=O)(=O)c3cccnc3)C2)cc1 (stereo unspecified) | 99.6
17 | OCc1nc2ccccc2n1CC(O)Cn1ccc2ccccc21 (stereo unspecified) | 85.2
18 | Cc1cc(C)cc(N2CCCn3c2nc2c3c(=O)n(CCN3CCOCC3)c(=O)n2C)c1 | 83.3
19 | Cn1c(=O)c2c([nH]c(=O)n2C)n(C)c1=O | 90.2
20 | CCNCC(O)COCC(O)CNCC (stereo unspecified) | 99.7
21 | CCOC(=O)N1CCN(c2ncnc3c2[nH]c2ccc(OC)cc23)CC1 | 81.3
